tim10-1 inh – inhibits growth of tim10-1 mutant yeast. S. cerevisiae tim10-1 ts strain growth, BacTiter-Glo, 24 h. inhibition, % at 20 µM. actives 2.2% (n = 330,000). AID 463190;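 active means inhibition of at least 40%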;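 further: mutant grown at 25 °C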
TIM10 inh – TIM10 yeast growth inhibition. S. cerevisiae TIM10 strain growth, BacTiter-Glo luminescence, 24 h. inhibition, % at 10 µM. actives 1.4% (n = 330,000);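 active means inhibition of 40% or more at the single tested concentration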;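 further: wild-type TIM10 isogenic control strain grown at permissive 25 °C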
tim23-1 inh – tim23-1 yeast growth inhibition; S. cerevisiae tim23-1 growth, BacTiter-Glo luminescence, 24 h; inhibition, % at 20 µM; actives 1.3% (n = 330,000); AID 463212;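 active means growth inhibition of the mutant yeast at or above 50%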;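 further: temperature-sensitive mutant grown at 25 °C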
SKKanGAS inh – inhibitors of SKKanGAS S. pyogenes growth in kanamycin (SK-promoter or general growth effect); BacTiter-Glo, 6 h; AID 1662; inhibition, % at 7.5 µM; actives 1.3% (n = 300,000);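 active means mean replicate score, as percent of positive control median, at least 50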;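 further: strain carries kanamycin resistance gene driven by streptokinase promoter and grows in 40 µg/ml kanamycin; loss of luminescence reflects streptokinase promoter inhibition or plain growth inhibition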
NLRP3 yeast inh – inhibitors of NALP3 inflammasome in yeast; Yeast reconstituted NLRP3/ASC/caspase-1, beta-gal luminescence, 24 h; inhibition, % at 10 µM; actives 0.39% (n = 330,000);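 active means inhibition of 50% or more; inactive means inhibition below 50%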
PfHsp90 set2 – growth inhibition of yeast expressing Plasmodium Hsp90; S. cerevisiae expressing PfHsp90, BacTiter-Glo ATP, 48 h; yeast lacking PDR1 and PDR3 efflux regulators; inhibition, % at 9.4 µM; actives 0.32% (n = 310,000);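 active means every replicate shows inhibition above about 80%, whatever the replicate mean, limit read from the data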
NALP3 confirm – NALP3 inhibition confirmation in yeast; actives 81% (n = 1,300); AID 435006; yeast expressing human NALP3, luminescence; inhibition, % at 10 µM; shares compounds with NLRP3 yeast inh; in the data active means inhibition above about 48%
Casp1-ASC yeast – caspase-1-ASC yeast counter-screen hit | shares compounds with NLRP3 yeast inh | yeast expressing Caspase-1-ASC, luminescence counter screen | inhibition, % at 10 µM | actives 66% (n = 1,000) | AID 488784
NALP3 retest – confirmation retest of NALP3 inhibitors in yeast; shares compounds with NLRP3 yeast inh; AID 488794; yeast expressing human NALP3, luminescence read-out; inhibition, % at 10 µM; actives 53% (n = 1,000)
tim10-1 conf – confirmation of tim10-1 mutant yeast growth inhibitors. S. cerevisiae tim10-1 ts strain growth, BacTiter-Glo, 24 h. AID 463213. shares compounds with tim10-1 inh. inhibition, % at 20 µM. actives 56% (n = 7,400);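 active means inhibition of yeast growth at or above a set limit in either of two repeat tests at 20 µM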;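 further: tim10-1 mutant grown at permissive 25 °C to find synthetic lethal compounds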
TIM10 conf – TIM10 yeast growth inhibition, confirmed; inhibition, % at 10 µM; AID 463215; actives 63% (n = 4,600); shares compounds with TIM10 inh; S. cerevisiae tim10 strain growth, BacTiter-Glo luminescence, 24 h;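 active means inhibition of yeast growth at or above a set limit in either of two replicates at 10 µM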; further: this counterscreen used the strain with wild-type TIM10
tim23-1 conf – confirmation of tim23-1 mutant yeast growth inhibitors; shares compounds with tim23-1 inh; S. cerevisiae tim23-1 growth, BacTiter-Glo luminescence, 24 h; inhibition, % at 20 µM; actives 83% (n = 4,400); AID 463218;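 active means inhibition above about 39% in either of two replicate wells at 20 µM, limit read from the data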;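 further: temperature-sensitive tim23-1 mutant grown at 25 °C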
Large screens that a line does not name were inactive (follow-up assays come after a bar, where shown). Rows were chosen to be rich in hits. Some 4.6% of all compounds tested hit in one or more screens of this group. Unless noted, no stated cut-off is given here; in the data, active means inhibition above about 50%; inactive means the rest.

COc1cc2c(cc1OC)C(Cc1ccccc1[N+](=O)[O-])=NCC2	none (no result: tim10-1 inh, TIM10 inh, tim23-1 inh, SKKanGAS inh, NLRP3 yeast inh)
Cc1nn2c(Nc3ccc(F)cc3)c3c(nc2c1-c1ccccc1)CCC3	none
CCOC(=O)Cc1csc(NC(=O)c2ccc3ncsc3c2)n1	none
CN1CCSc2ccc(C(=O)Nc3cccc(F)c3)cc21	TIM10 inh 47, tim23-1 inh 68, NLRP3 yeast inh 67 | NALP3 confirm 82 | TIM10 conf 51 | tim23-1 conf 71
O=C(NC(=S)Nc1ccccc1F)C1CCCCC1	tim10-1 inh 40.3, tim23-1 inh 53.8, NLRP3 yeast inh 51.7 (no result: PfHsp90 set2) | NALP3 confirm 72.1 | Casp1-ASC yeast 72.1 | NALP3 retest 63.2 | tim10-1 conf inactive | tim23-1 conf 48.2
COc1ccc(CCN(C)C2CCCN(S(=O)(=O)c3ccc(C)cc3)C2)cc1OC (centres undefined)	none
O=C(N/N=C/C(Cl)=C\c1ccccc1)c1cccs1	tim23-1 inh 64.3, NLRP3 yeast inh 59.9 | NALP3 confirm 69.0 | tim23-1 conf 64.4
CN/C=C1\C(=O)C(C)(C)Oc2ccc3ccc(=O)oc3c21	none
Cc1ccc(Sc2ccc(NC(=O)CCl)cc2)c(C)c1	TIM10 inh 59, NLRP3 yeast inh 58 (no result: PfHsp90 set2) | NALP3 confirm 69 | Casp1-ASC yeast 78 | NALP3 retest 58 | TIM10 conf 43
Cc1[nH]n(-c2ccc(C(=O)O)cc2)c(=O)c1CCO	none (no result: tim10-1 inh, TIM10 inh, tim23-1 inh, SKKanGAS inh, NLRP3 yeast inh)
O=C(Nc1ccccc1)C1C(c2ccccc2)C1(Cl)Cl (centres undefined)	tim10-1 inh 43.5, tim23-1 inh 55.0, NLRP3 yeast inh 59.0 | NALP3 confirm 71.8 | Casp1-ASC yeast 64.2 | NALP3 retest 59.8 | tim10-1 conf inactive | tim23-1 conf 47.5
CC(C)(C)c1csc(NC(=O)c2ccccc2O)n1	tim10-1 inh 83.9, TIM10 inh 67.3, tim23-1 inh 89.4, NLRP3 yeast inh 54.6 | NALP3 confirm 55.1 | Casp1-ASC yeast 59.0 | NALP3 retest inactive | tim10-1 conf 84.1 | TIM10 conf 72.1 | tim23-1 conf 92.5
Cc1ccc2[nH]c3ccccc3c(=O)c2c1	tim23-1 inh 59, NLRP3 yeast inh 53 | NALP3 confirm 61 | Casp1-ASC yeast 61 | NALP3 retest 56 | tim23-1 conf 50
Cc1cccc(C)c1NC(=O)C(C)Sc1n[nH]c(-c2ccncc2)n1 (centres undefined)	none
Cc1ccc(S(=O)(=O)NCC(c2ccccc2)N2CCN(c3ccc(F)cc3)CC2)cc1 (centres undefined)	none
COc1cccc(C(=O)Oc2cc(N)n(S(=O)(=O)c3ccc(C)cc3)n2)c1OC	none
CC(=O)Nc1ccc(NS(=O)(=O)c2cc(-c3cnc(C4CC4)o3)ccc2C)cc1	none
CC(C)(O)c1cc2ccc(C#Cc3ccsc3)cc2c(=O)o1	tim23-1 inh 60.3, NLRP3 yeast inh 65.3 (no result: SKKanGAS inh) | NALP3 confirm 51.4 | Casp1-ASC yeast 67.2 | NALP3 retest 58.1 | tim23-1 conf inactive
COc1ccc(Nc2c(C)cccc2C)cc1	none (no result: PfHsp90 set2) | NALP3 confirm inactive
O=C(NC(=S)Nc1ccccc1Br)C1CCCCC1	tim23-1 inh 56.2, NLRP3 yeast inh 53.3 (no result: SKKanGAS inh) | NALP3 confirm inactive | Casp1-ASC yeast 59.4 | NALP3 retest inactive | tim23-1 conf inactive
N#C/C(=C\c1ccc([N+](=O)[O-])cc1)c1ccccn1	tim10-1 inh 46, TIM10 inh 52, tim23-1 inh 65, NLRP3 yeast inh 55 | NALP3 confirm 56 | Casp1-ASC yeast inactive | NALP3 retest inactive | tim10-1 conf 60 | TIM10 conf 57 | tim23-1 conf 58
CCOc1ccccc1C(=O)Nc1cc(Cl)ccc1O	tim10-1 inh 62.2, TIM10 inh 58.9, tim23-1 inh 85.1, SKKanGAS inh 54.1, NLRP3 yeast inh 52.2 | NALP3 confirm 72.4 | Casp1-ASC yeast 66.3 | NALP3 retest 53.2 | tim10-1 conf 53.8 | TIM10 conf 52.1 | tim23-1 conf inactive
Cc1nc2sccn2c(=O)c1S(=O)(=O)N1CCN(c2ccc(F)cc2)CC1	none
COc1ccc(N(C)S(=O)(=O)c2ccc(Cl)c(C(=O)NNC(=O)c3ccccc3O)c2)cc1	none (no result: SKKanGAS inh)
C/C(=N\NC(=O)c1ccccc1O)C1C(=O)c2ccccc2C1=O	tim10-1 inh 54, TIM10 inh 73, tim23-1 inh 73, SKKanGAS inh 52, NLRP3 yeast inh 87 | NALP3 confirm 92 | Casp1-ASC yeast 92 | NALP3 retest 84 | tim10-1 conf 52 | TIM10 conf 70 | tim23-1 conf 79
CCCCCCCCCn1c2c(c(=N)c3c1CCC3)CCC2	tim10-1 inh 64.4, TIM10 inh 48.2, tim23-1 inh 66.7, NLRP3 yeast inh 58.9 | NALP3 confirm 65.0 | Casp1-ASC yeast inactive | NALP3 retest 54.5 | tim10-1 conf 60.5 | TIM10 conf 49.5 | tim23-1 conf 82.8
CCc1noc(C)c1C(=O)NCCN1C(=O)S/C(=C\c2ccc(OC)cc2)C1=O	none
Cc1cc(C)c(S(=O)(=O)Nc2ccc(N(C)C)cc2)c(C)c1-n1cnnn1	none
CC(C)(C)C1CCC(=NOC(=O)c2ccc(F)cc2)CC1 (centres undefined)	tim10-1 inh 44.8, TIM10 inh 84.6, tim23-1 inh 67.0, NLRP3 yeast inh 58.6 | NALP3 confirm 78.7 | Casp1-ASC yeast 53.8 | NALP3 retest inactive | tim10-1 conf inactive | TIM10 conf 83.0 | tim23-1 conf 62.5
CCOc1ccc(N/C=C/C(=O)c2ccccc2)c([N+](=O)[O-])c1	TIM10 inh 70.2, tim23-1 inh 57.3, NLRP3 yeast inh 58.9 | NALP3 confirm inactive | TIM10 conf inactive | tim23-1 conf 77.0
Cc1ccc2nc(NC(=O)Cn3nc(C)c([N+](=O)[O-])c3C)sc2c1	TIM10 inh 47.6, tim23-1 inh 50.8 | NALP3 confirm inactive | TIM10 conf inactive | tim23-1 conf 64.6
O=C(/C=C\Nc1ccccn1)c1ccccc1	TIM10 inh 48, tim23-1 inh 52, NLRP3 yeast inh 63 | NALP3 confirm 46 | Casp1-ASC yeast 59 | NALP3 retest 54 | TIM10 conf 52 | tim23-1 conf 80
O=C(/C=C/c1ccccc1Cl)Nc1ccccc1	tim23-1 inh 65.1, NLRP3 yeast inh 65.0 | NALP3 confirm 75.5 | Casp1-ASC yeast 79.1 | NALP3 retest 74.3 | tim23-1 conf 57.8

Screens deposited in PubChem BioAssay by several laboratories.
